According to PubChem BioAssay AID1438 (Sanford-Burnham Center for Chemical Genomics, 2008):
Hit rate of the full screen: of about 2,200 compounds, about 45 (2%) were called active. A selection follows. Entries with a potency or affinity are not part of this list. Unmarked numbers belong to inactive results. The rule behind the calls is not given here.

Each compound was assayed against Runt-related transcription factor 1 (Homo sapiens) + Core-binding factor subunit beta (Homo sapiens) (UniProt Q01196+Q13951) (assay: Runt domain/CBFb-SMMHC interaction disruptors – biochemical, TR-FRET (AID 1438)). Details: at 20 µM, active compounds read high.
Runt-related transcription factor 1 (Homo sapiens) + Core-binding factor subunit beta (Homo sapiens), sequence (Q01196 whole entry, looked up, the tested form may be a part): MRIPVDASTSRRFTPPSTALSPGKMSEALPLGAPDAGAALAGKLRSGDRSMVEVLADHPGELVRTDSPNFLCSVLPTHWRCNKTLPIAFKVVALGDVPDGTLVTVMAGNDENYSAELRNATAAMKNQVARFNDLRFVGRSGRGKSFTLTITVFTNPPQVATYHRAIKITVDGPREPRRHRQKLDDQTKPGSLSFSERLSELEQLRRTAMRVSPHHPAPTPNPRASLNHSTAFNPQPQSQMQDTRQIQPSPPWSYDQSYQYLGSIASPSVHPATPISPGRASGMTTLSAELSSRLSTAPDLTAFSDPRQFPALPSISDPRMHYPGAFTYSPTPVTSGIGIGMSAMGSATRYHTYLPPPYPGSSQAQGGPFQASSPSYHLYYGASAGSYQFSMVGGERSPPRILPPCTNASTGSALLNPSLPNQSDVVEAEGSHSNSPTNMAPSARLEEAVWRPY
Runt-related transcription factor 1 (Homo sapiens) + Core-binding factor subunit beta (Homo sapiens), sequence (Q13951 whole entry, looked up, the tested form may be a part): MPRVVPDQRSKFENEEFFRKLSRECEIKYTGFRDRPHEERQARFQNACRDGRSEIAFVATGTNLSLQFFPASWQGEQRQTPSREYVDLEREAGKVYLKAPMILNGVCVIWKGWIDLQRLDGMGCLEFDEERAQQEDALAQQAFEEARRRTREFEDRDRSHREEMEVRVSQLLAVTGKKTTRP

Structure (SMILES)	inhibition
COc1ccc(C2c3ccc(O)cc3Oc3ncn(CC(C)C)c(=N)c32)cc1 (centres undefined)	-6.8%
CNc1sc(C(=O)c2cccs2)c(N)c1-c1nc2ccccc2s1	35.8%
CC(C)OC(=O)c1c2nc3ccccc3nc2n2c1[nH]c(=O)c1ccccc12	-203%
CCc1ccc(S(=O)(=O)Nc2ccc(-c3nc4cccnc4s3)cc2)s1	44%
CCCn1c(=N)c(S(=O)(=O)c2ccccc2)cc2c(=O)n3ccccc3nc21	-6.9%
CCN(CC)c1ccc(/C=N\NC(=O)c2cccc3cc[nH]c23)cc1	5.9%
O=C(Cn1c2ccccc2c(=O)c2ccccc21)N/N=C/c1ccc(N2CCCC2)c([N+](=O)[O-])c1	10.6%
Cc1cccn2c(=O)c(/C=C(\C#N)C(N)=O)c(Oc3ccccc3)nc12	-15.3%
COc1ccc(C2C=C(c3ccccc3)Nc3ncnn32)cc1 (centres undefined)	30.8%
COc1ccc(-c2cc(C(F)(F)F)n3nc(N)nc3n2)cc1	25.3%
CCCN1CCc2c(sc(NC(=S)NC(=O)c3ccccc3)c2C#N)C1	-14.1%
CCOCCCn1c(=N)c(C(=O)NCc2ccc3c(c2)OCO3)cc2c(=O)n3cccc(C)c3nc21	1.9%
COc1cc(/C=N/N2CCN(C3c4ccccc4-c4ccccc43)CC2)cc(OC)c1O	33.8%
Cc1cccn2c(=O)c(/C=C(\C#N)C(=O)NC3CCS(=O)(=O)C3)c(N3CC(C)OC(C)C3)nc12 (centres undefined)	-39.6%
CCc1nnc(NC(=O)C2(C)COC(c3ccccc3)OC2)s1 (centres undefined)	-7%
CCOC(=O)c1cc2c(ccc3ccccc32)oc1=O	-0.5%
Cc1ccc(C2C=C(c3ccccc3)Nc3nc(N4C(=O)CCC4=O)nn32)cc1 (centres undefined)	-11.2%
Cc1nc2c(c(=O)n1Cc1ccco1)c1nc3ccccc3nc1n2Cc1ccccc1	80.9% (active)
COc1ccccc1NC(=O)c1cc2ccc(O)cc2o/c1=N\O	-13.2%
Nc1ccc2c(C(F)(F)F)cc(=O)oc2c1	18.1%
COCCn1c(=N)c(C(=O)NCCc2ccc(OC)cc2)cc2c(=O)n3cccc(C)c3nc21	23.3%
CCOC(=O)c1cc2c(=O)n3ccccc3nc2n(Cc2ccco2)c1=NC(=O)c1ccc(OC)cc1	-16.9%
COCCCNC(=O)c1c(N)n(-c2ccc(S(N)(=O)=O)cc2)c2nc3ccccc3nc12	43.4%
CC1=CC(c2ccccc2)n2nc(NS(=O)(=O)c3ccc(C)cc3)nc2N1 (centres undefined)	49.9%

Structure (SMILES)	inhibition
CN(C)c1nc(-c2cccs2)cc(C(F)(F)F)c1C#N	-6.2%
CNC(=O)c1cc2c(ccc3ccccc32)oc1=N	2.9%
O=C(Cn1c2ccccc2c(=O)c2ccccc21)Nc1ccccc1F	-15.4%
COCc1cc(=O)n2c([nH]c3ccccc32)c1C#N	38.4%
COc1ccc(CCn2c(=N)c(C(=O)NCc3ccco3)cc3c(=O)n4cccc(C)c4nc32)cc1	21.9%
COc1ccccc1-n1c(SCc2cc(=O)oc3cc(O)ccc23)nc2ccccc2c1=O	29.8%
CCCOc1c(Br)cc(C2C3=C(CCCC3=O)N(C)C3=C2C(=O)CCC3)cc1OC	41.4%
Cc1cc(C)cc(Oc2nc3ccccn3c(=O)c2/C=C(\C#N)C(=O)NC2CCS(=O)(=O)C2)c1 (centres undefined)	-134%
Cc1c2c(n3c(nc4ccccc43)c1C#N)N(CCCN(C)C)CC2	-5.5%
CC1(C)CC(=O)C2=C(C1)Nc1ccccc1NC2	-9.5%
Clc1ccc(C2=NN(c3ccccc3)C(c3ccco3)C2)cc1 (centres undefined)	37.8%
COc1c(O)ccc2c1CN1CCc3cc4c(cc3C1C2)OCO4 (centres undefined)	-9.6%
CN1CCc2cc3c(c4c2[C@H]1[C@H](O)c1ccccc1-4)OCO3	18.4%
CC1=CC(c2ccc(Cl)cc2)n2nc(NC(=O)CCC(=O)O)nc2N1 (centres undefined)	-7.4%
CC(C)Cn1c(N)c(C(=O)NCc2cccs2)c2nc3ccccc3nc21	17%
C=CCOc1ccc(C2C(C#N)=C(N)N(Nc3ccccc3)C3=C2C(=O)CCC3)cc1OC (centres undefined)	32.3%
CCOC(=O)c1cc(C(=O)OCC)c2ccccn2c1=O	25.7%
O=C(Nc1nc2c(s1)CN(Cc1ccccc1)CC2)C1CCC1	43%
Cc1cccn2c(=O)c3cc(S(=O)(=O)c4ccc(F)cc4)c(=N)n(Cc4ccco4)c3nc12	-6.5%
Cc1cccn2c(=O)c3cc(C(=O)NCc4ccco4)c(=N)n(C(C)C)c3nc12	32.5%
COCCCNC(=S)NCCCNc1nc2cc(C)cc(C)c2cc1C#N	-6.6%
CCc1nnc(NC(=O)c2sc3nc4c(cc3c2N)CCCCCC4)s1	38.3%
N#Cc1c(N)[nH]c(=S)c(C#N)c1-c1ccccc1	-64.2%
CC(C)OC(=O)CC(=O)CSc1nc2c(cc1C#N)CCCCCC2	38.5%

Structure (SMILES)	inhibition
O=c1oc2ccc3ccccc3c2cc1-c1nnc(-c2cccs2)o1	29.8%
Cc1ccc(S(=O)(=O)c2cc3c(=O)n4cccc(C)c4nc3n(Cc3ccco3)c2=N)cc1C	47.5%
O=C(Nc1nc2c(s1)CN(Cc1ccccc1)CC2)C1CCCC1	-11.2%
Cc1cccc(C)c1NC(=O)COC(=O)c1c2c(nc3ccccc13)/C(=C\c1ccc3c(c1)OCO3)CCC2	1.3%
Cc1ccc(/C=C/C(=O)Nc2cccc3ncccc23)o1	19.8%
CCCCNC(=O)c1cc2c(=O)n3cccc(C)c3nc2n(Cc2ccccc2)c1=N	33.9%
Cn1c(C(=O)NCc2ccccn2)cc2c(=O)n3ccccc3nc21	11.6%
CCOc1ccc2nc(NCCNC(=S)NCCCN(C)C)c(C#N)cc2c1	-5.8%
Nc1c(C(=O)NCc2ccco2)c2nc3ccccc3nc2n1CCc1ccccc1	42.7%
Cc1cc(=O)oc2cc(OC(=O)c3cncc(Br)c3)ccc12	-4.4%
CCCN1C2=C(C(=O)CCC2)C(c2ccc(O)c(Br)c2)C2=C1CCCC2=O	24.4%
CC1CCc2c(sc(Nc3nc4c(F)cccc4s3)c2C(N)=O)C1 (centres undefined)	48.6%
O=C(Nc1nccs1)c1ccccc1N=Cc1ccccc1	49.3%
CCCn1c(C)nc2c(c1=O)c1nc3ccccc3nc1n2CCC1=CCCCC1	36.3%
CCCCCCc1cc2cc(S(=O)(=O)c3ccc(Cl)cc3)c(=O)oc2cc1O	12.2%
N=c1c(C(=O)NCc2ccc3c(c2)OCO3)cc2c(=O)n3ccccc3nc2n1Cc1cccnc1	48.7%
C=CCNc1sc(C(=O)c2cccs2)c(N)c1C#N	-0.1%
Cc1ccc(CNC(=O)c2cc3c(=O)n4ccccc4nc3n(CC3CCCO3)c2=N)cc1 (centres undefined)	36.3%
CCn1c(O)c(C=Nc2ccccc2)sc1=S	-3.7%
COC(=O)Cc1cc(=O)oc2cc(O)ccc12	32.6%
Cc1ccc(C(=O)c2sc3nc4c(cc3c2N)CCC4)cc1	13.7%
COCCN(C(=O)CN1CCc2ccccc2C1)c1c(N)n(Cc2ccccc2)c(=O)[nH]c1=O	23.7%
Cc1nc2[nH]c(=O)c3c(n2n1)NC1=C(C(=O)CC(C)(C)C1)C3c1ccc(F)cc1 (centres undefined)	46.7%
c1ccc(-c2onc3cc4c(cc23)OCCO4)cc1	17.4%

Structure (SMILES)	inhibition
CCCNC(=O)Cn1sc2nc(C)cc(C)c2c1=O	-3.9%
COc1ccc(OC)c(N=c2ssnc2Cl)c1	-11.1%
Cc1cc(-c2nc3cccnc3s2)ccc1NS(=O)(=O)c1cccs1	-9.2%
COP(=O)(CC(=O)c1ccccc1)CC(=O)c1ccccc1	-7.7%
O=C(c1ccccc1)c1ccccc1N1C(=O)C=CC1=O	28.3%
CC(=O)N(C)/C=C1\Sc2ccccc2C1=O	6.4%
CCCn1c(=N)c(C(=O)NC2CCCC2)cc2c(=O)n3cccc(C)c3nc21	2.5%
CC(C)Cn1c(N)c(C(=O)NCCN2CCOCC2)c2nc3ccccc3nc21	46.7%
Cn1c(=O)nc2n(Cc3ccccc3)c3ccccc3cc-2c1=O	36.1%
O=C(O)c1cc2ccc3ccccc3c2oc1=O	34.5%
O=C(CCC(=O)N/N=C/c1cc(Cl)cc(Cl)c1O)NCc1ccccc1	-4.9%
O=c1[nH]c2ccccc2n2c(-c3ccccc3)nnc12	84.1% (active)
O=C(Cn1c2ccccc2c(=O)c2ccccc21)Nc1cccc(F)c1	39%
Fc1ccc(CSc2nc3ncccc3[nH]2)cc1	-9.6%
Cc1ccc(C2C3=C(CC(C)(C)CC3=O)Nc3[nH]c(=S)[nH]c(=O)c32)cc1 (centres undefined)	39.6%
CCOC(=O)C1=C(O)/C(=C/c2cn(CC(=O)N3CCCC3)c3ccccc23)SC1=Nc1ccccc1	4%
COCCCNC(=O)c1c(N)n(-c2ccccc2)c2nc3ccccc3nc12	-6.7%
Cc1ccc(C2C3=C(CC(C)(C)CC3=O)N(CCN3CCOCC3)C3=C2C(=O)CC(C)(C)C3)cc1	42.9%
N#Cc1cc2cc3c(cc2nc1NCCNC(=S)NCCCN1CCOCC1)OCO3	-18.1%
O=C1C=CC(=O)N1c1cccc(-c2ccccc2)c1	-6.3%
CC(C)OCCCn1c(=N)c(C(N)=S)cc2c(=O)n3ccccc3nc21	49.7%
COc1cc(N2C(=O)C=CC2=O)c(OC)cc1Cl	-8.5%
